# Read-outs that look alike come from different tables or passages of the source.
# Columns and labels:
# Details in all cases: n = 1
# [1] = system: STK16
# [2] = system: STK33
# [3] = system: STK35
# [4] = system: STK36
# [5] = system: STK39
# [6] = system: SYK
# [7] = system: SgK110
# [8] = system: T1, TAK1
# T1 construct: gene MAP3K7
# [9] = system: TAOK1
# [10] = system: TAOK2
# [11] = system: TAOK3
# [12] = system: TBK1
# [13] = system: TEC
# [14] = system: TESK1
# [15] = system: TGFBR1
# [16] = system: TGFBR2
# [17] = system: TIE1
# [18] = system: T2, TIE2
# T2 construct: gene TEK
# [19] = system: TLK1
# [20] = system: TLK2
# [21] = concentration: 1 μM, replicates: in singlicate
# 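Note: KINOMEscan kinase panel screen.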
smiles,measurement,setting,value
CN1C(=O)C(Nc2ccc(Cl)c(C(=O)O)c2)=C(c2ccc(Cl)cc2)C1=O [SB-404290],%Inh,[1]; [21],0%
same,%Inh,[2]; [21],0%
same,%Inh,[3]; [21],4%
same,%Inh,[4]; [21],0%
same,%Inh,[5]; [21],0%
same,%Inh,[6]; [21],28%
same,%Inh,[7]; [21],0%
same,%Inh,[8]; [21],0%
same,%Inh,[9]; [21],11%
same,%Inh,[10]; [21],5%
same,%Inh,[11]; [21],19%
same,%Inh,[12]; [21],27%
same,%Inh,[13]; [21],0%
same,%Inh,[14]; [21],0%
same,%Inh,[15]; [21],0%
same,%Inh,[16]; [21],0%
same,%Inh,[17]; [21],0%
same,%Inh,[18]; [21],14%
same,%Inh,[19]; [21],0%
same,%Inh,[20]; [21],0%
CCCc1ccc(S(=O)(=O)NC2CCN(c3ccnc(Nc4ccc(F)cc4)n3)C2)cc1 (stereo not drawn) [GSK1379715],%Inh,[1]; [21],6%
same,%Inh,[2]; [21],0%
same,%Inh,[3]; [21],0%
same,%Inh,[4]; [21],0%
same,%Inh,[5]; [21],13%
same,%Inh,[6]; [21],0%
same,%Inh,[7]; [21],34%
same,%Inh,[8]; [21],0%
same,%Inh,[9]; [21],0%
same,%Inh,[10]; [21],0%
same,%Inh,[11]; [21],0%
same,%Inh,[12]; [21],0%
same,%Inh,[13]; [21],0%
same,%Inh,[14]; [21],74%
same,%Inh,[15]; [21],0%
same,%Inh,[16]; [21],0%
same,%Inh,[17]; [21],0%
same,%Inh,[18]; [21],0%
same,%Inh,[19]; [21],0%
same,%Inh,[20]; [21],0%
Cc1ccc(NC(=O)Nc2cccc(C(F)(F)F)c2)cc1 [GSK955403],%Inh,[1]; 1 µM,30%
same,%Inh,[2]; 1 µM,0%
same,%Inh,[3]; 1 µM,0%
same,%Inh,[4]; 1 µM,10%
same,%Inh,[5]; 1 µM,3%
same,%Inh,[6]; 1 µM,19%
same,%Inh,[7]; 1 µM,0%
same,%Inh,[8]; 1 µM,13%
same,%Inh,[9]; 1 µM,0%
same,%Inh,[10]; 1 µM,0%
same,%Inh,[11]; 1 µM,0%
same,%Inh,[12]; 1 µM,33%
same,%Inh,[13]; 1 µM,7%
same,%Inh,[14]; 1 µM,36%
same,%Inh,[15]; 1 µM,6%
same,%Inh,[16]; 1 µM,0%
same,%Inh,[17]; 1 µM,13%
same,%Inh,[18]; 1 µM,38%
same,%Inh,[19]; 1 µM,20%
same,%Inh,[20]; 1 µM,3%
COc1ccc(Nc2nccc(NCCNC(=O)Nc3ccccc3F)n2)cc1 [GSK1379901],%Inh,[1]; [21],18%
same,%Inh,[2]; [21],0%
same,%Inh,[3]; [21],0%
same,%Inh,[4]; [21],0%
same,%Inh,[5]; [21],10%
same,%Inh,[6]; [21],32%
same,%Inh,[7]; [21],0%
same,%Inh,[8]; [21],0%
same,%Inh,[9]; [21],0%
same,%Inh,[10]; [21],0%
same,%Inh,[11]; [21],0%
same,%Inh,[12]; [21],21%
same,%Inh,[13]; [21],12%
same,%Inh,[14]; [21],44%
same,%Inh,[15]; [21],3%
same,%Inh,[16]; [21],0%
same,%Inh,[17]; [21],0%
same,%Inh,[18]; [21],0%
same,%Inh,[19]; [21],0%
same,%Inh,[20]; [21],0%
Fc1cccc(COc2nnc(-c3ccc4c(c3)CCO4)o2)c1,%Inh,[1]; [21],7%
same,%Inh,[2]; [21],2%
same,%Inh,[3]; [21],4%
same,%Inh,[4]; [21],7%
same,%Inh,[5]; [21],0%
same,%Inh,[6]; [21],0%
same,%Inh,[7]; [21],0%
same,%Inh,[8]; [21],7%
same,%Inh,[9]; [21],0%
same,%Inh,[10]; [21],0%
same,%Inh,[11]; [21],0%
same,%Inh,[12]; [21],0%
same,%Inh,[13]; [21],33%
same,%Inh,[14]; [21],0%
same,%Inh,[15]; [21],10%
same,%Inh,[16]; [21],0%
same,%Inh,[17]; [21],7%
same,%Inh,[18]; [21],0%
same,%Inh,[19]; [21],25%
same,%Inh,[20]; [21],0%
COc1ccc(C2=C(Nc3cccc(C(=O)O)c3)C(=O)NC2=O)cc1 [SB-390765],%Inh,[1]; [21],10%
same,%Inh,[2]; [21],0%
same,%Inh,[3]; [21],13%
same,%Inh,[4]; [21],22%
same,%Inh,[5]; [21],0%
same,%Inh,[6]; [21],25%
same,%Inh,[7]; [21],0%
same,%Inh,[8]; [21],21%
same,%Inh,[9]; [21],28%
same,%Inh,[10]; [21],28%
same,%Inh,[11]; [21],23%
same,%Inh,[12]; [21],11%
same,%Inh,[13]; [21],10%
same,%Inh,[14]; [21],12%
same,%Inh,[15]; [21],1%
same,%Inh,[16]; [21],0%
same,%Inh,[17]; [21],7%
same,%Inh,[18]; [21],21%
same,%Inh,[19]; [21],1%
same,%Inh,[20]; [21],0%
CS(=O)(=O)c1ccc(-c2c(-c3ncn[nH]3)sc(N3CCOCC3)c2C#N)cc1,%Inh,[1]; [21],7%
same,%Inh,[2]; [21],0%
same,%Inh,[3]; [21],0%
same,%Inh,[4]; [21],1%
same,%Inh,[5]; [21],0%
same,%Inh,[6]; [21],23%
same,%Inh,[7]; [21],15%
same,%Inh,[8]; [21],33%
same,%Inh,[9]; [21],0%
same,%Inh,[10]; [21],0%
same,%Inh,[11]; [21],0%
same,%Inh,[12]; [21],14%
same,%Inh,[13]; [21],9%
same,%Inh,[14]; [21],0%
same,%Inh,[15]; [21],12%
same,%Inh,[16]; [21],10%
same,%Inh,[17]; [21],11%
same,%Inh,[18]; [21],9%
same,%Inh,[19]; [21],5%
same,%Inh,[20]; [21],0%
Cn1ccc2ncnc(Oc3ccc(Nc4nc5ccccc5[nH]4)cc3)c21,%Inh,[1]; [21],15%
same,%Inh,[2]; [21],0%
same,%Inh,[3]; [21],19%
same,%Inh,[4]; [21],0%
same,%Inh,[5]; [21],0%
same,%Inh,[6]; [21],0%
same,%Inh,[7]; [21],0%
same,%Inh,[8]; [21],0%
same,%Inh,[9]; [21],0%
same,%Inh,[10]; [21],0%
same,%Inh,[11]; [21],0%
same,%Inh,[12]; [21],0%
same,%Inh,[13]; [21],0%
same,%Inh,[14]; [21],0%
same,%Inh,[15]; [21],0%
same,%Inh,[16]; [21],0%
same,%Inh,[17]; [21],5%
same,%Inh,[18]; [21],0%
same,%Inh,[19]; [21],0%
same,%Inh,[20]; [21],0%
COc1cc2nccc(Nc3ccc(NC(=O)c4ccc(C)cc4)c(O)c3)c2cc1OC.Cl [GW440132],%Inh,[1]; [21],0%
same,%Inh,[2]; [21],7%
same,%Inh,[3]; [21],0%
same,%Inh,[4]; [21],0%
same,%Inh,[5]; [21],0%
same,%Inh,[6]; [21],38%
same,%Inh,[7]; [21],0%
same,%Inh,[8]; [21],0%
same,%Inh,[9]; [21],0%
same,%Inh,[10]; [21],0%
same,%Inh,[11]; [21],0%
same,%Inh,[12]; [21],0%
same,%Inh,[13]; [21],3%
same,%Inh,[14]; [21],25%
same,%Inh,[15]; [21],0%
same,%Inh,[16]; [21],0%
same,%Inh,[17]; [21],6%
same,%Inh,[18]; [21],0%
same,%Inh,[19]; [21],0%
same,%Inh,[20]; [21],0%
Cl.c1ccc(-c2n[nH]cc2-c2ccnc(-c3ccc(CN4CCOCC4)cc3)c2)nc1 [GW776245],%Inh,[1]; [21],17%
same,%Inh,[2]; [21],0%
same,%Inh,[3]; [21],0%
same,%Inh,[4]; [21],9%
same,%Inh,[5]; [21],0%
same,%Inh,[6]; [21],16%
same,%Inh,[7]; [21],0%
same,%Inh,[8]; [21],0%
same,%Inh,[9]; [21],0%
same,%Inh,[10]; [21],5%
same,%Inh,[11]; [21],0%
same,%Inh,[12]; [21],61%
same,%Inh,[13]; [21],17%
same,%Inh,[14]; [21],6%
same,%Inh,[15]; 1 µM,94.5%
same,%Inh,[16]; [21],87%
same,%Inh,[17]; [21],0%
same,%Inh,[18]; [21],24%
same,%Inh,[19]; [21],0%
same,%Inh,[20]; [21],0%
C[C@@H]1CCCCN1c1cc(-c2ccc3c(N)n[nH]c3c2)nc(N)n1 [GSK2258759],%Inh,[1]; [21],19%
same,%Inh,[2]; [21],0%
same,%Inh,[3]; [21],0%
same,%Inh,[4]; [21],0%
same,%Inh,[5]; [21],0%
same,%Inh,[6]; [21],10%
same,%Inh,[7]; [21],0%
same,%Inh,[8]; [21],0%
same,%Inh,[9]; [21],0%
same,%Inh,[10]; [21],0%
same,%Inh,[11]; [21],0%
same,%Inh,[12]; [21],24%
same,%Inh,[13]; [21],0%
same,%Inh,[14]; [21],0%
same,%Inh,[16]; [21],0%
same,%Inh,[17]; [21],0%
same,%Inh,[18]; [21],0%
same,%Inh,[19]; [21],23%
same,%Inh,[20]; [21],4%

# Source: PMC5540273 (PLoS ONE, 2017)
